# HT1080 IDH1KD tx – kills HT-1080 cells with IDH1 knockdown. 360,000 compounds, 2% hits. Potency, µM (top dose mostly 46.1 µM), usual class: cytotoxic. HT-1080 IDH1 knockdown viability, ATP luminescence, 48 h
#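 Viability of IDH1-knockdown HT-1080 fibrosarcoma cells was assessed by CellTiter-Glo after 48 h at 37 °C with titrated compound; concentration-effect curves were classified by fit quality and response size.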
# HT1080NT lethal – kills 2HG-producing HT-1080-NT fibrosarcoma cells. HT-1080-NT fibrosarcoma viability, CellTiter-Glo ATP luminescence, 48 h. Potency, µM (series often up to 46.1 µM), actives largely listed as cytotoxic. 360,000 compounds, 1.6% hits;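 note: NT is the 2HG producing partner of a matched IDH1 knockdown line; nearly all actives have a fitted effect of over 55% in size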
#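 Read-out is CellTiter-Glo luminescence after 10 minutes at room temperature, following 48 hours' compound treatment of HT-1080-NT cells (750 cells/well, RPMI, 5% FBS, 37 degrees C).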
# S2 tox – reduces viability in counter-screen for ATXN expression inhibitors; Potency, µM (top dose mostly 56.7 µM), usual class: cytotoxic; AID 651635; 400,000 compounds, 0.49% hits; S2 cells (HEK-293 line with an ATXN2-luciferase reporter) viability, CellTiter-Fluor protease fluorescence, 24 h; note: nearly all actives have a fitted effect of over 40% in size
# HepG2 viability – HepG2 cytotoxicity, counter-screen for TGF-b inhibitors; HepG2 CAGA-GFP viability, ATP luminescence, 18 h; Potency, µM (doses to about 46.1 µM), most hits filed as cytotoxic; 410,000 compounds, 0.76% hits; AID 588856
#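 HepG2 CAGA-GFP cells (1000/well, DMEM with 1% FBS) received compound, then TGF-beta at 500 pg/mL final, and were incubated 18 hours at 37 degrees C. Viability was read by CellTiter-Glo luminescence. Media-only wells were set as complete cell-killing and DMSO as no toxicity.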
# ATXN2 expr inh – ATXN2 expression inhibition. HEK-293 ATXN2-luciferase reporter, luminescence, 24 h. Potency, µM (highest dose often 57 µM), most hits filed as inhibitors. 360,000 compounds, 0.72% hits. AID 1745845; note: nearly all actives have a fitted effect of over 55% in size
#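 ATXN2-luciferase reporter cells (luciferase flanked by upstream and downstream ATXN2 gene portions) were treated 24 h at 37 °C with compounds at up to 57 uM. SteadyGlo luminescence gave expression; GF-AFC fluorescence gave viability.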
# TGFb SMAD3 inh – TGF-b pathway inhibition; AID 588855; 410,000 compounds, 1.2% hits; Potency, µM (series often up to 46.1 µM), most hits filed as inhibitors; HepG2 CAGA-GFP TGF-b/SMAD3 reporter, GFP fluorescence, 18 h; TGF-beta stimulated, 500 pg/mL final; note: nearly all actives have a fitted effect of over 65% in size
#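 Smad-responsive CAGA-GFP expression was quantified in HEPG2 cells exposed to compounds and 500 pg/mL final TGF-beta for 18 h at 37 degrees C; unstimulated wells defined full inhibition.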
# Numbers stand for hits; – = inactive; ? = inconclusive; · = not tested or not shown; ! = not active in a repeat; [ ] = dose if it differs, or a comment. Most compounds without a hit are left out; they make up all but 3.8% or so of the library. Calls come from the whole dose curve; as a rule, active = well fitted curve in the direction sought with a large enough effect; inconclusive = small, poorly fitted or top-dose-only effect, or another doubt; inactive = no such curve, though single readings can be large; an effect the other way counts as inactive or inconclusive.
SMILES,HT1080 IDH1KD tx,HT1080NT lethal,S2 tox,HepG2 viability,ATXN2 expr inh,TGFb SMAD3 inh
CCOC(=O)c1c(NC(=O)COC(=O)c2ccccc2NC)sc(C(=O)N(C)C)c1C,?,–,?,–,32µM,?
CCC1OC(=O)C[C@@H](O)[C@H](C)[C@@H](O[C@@H]2O[C@H](C)C[C@H](N(C)C)[C@H]2O)[C@@H](CC=O)C[C@@H](C)C(=O)/C=C/[C@]2(C)OC2C1C (stereo partly drawn),·,·,16µM,·,·,·
Cc1ccc2c(c1)N(C(=O)N1CCC(C(=O)NCc3ccccc3F)CC1)CC(C)O2 (stereo not drawn),·,·,·,–,·,12.6µM
Cn1nnnc1Sc1ncnc2scc(-c3ccc(Cl)cc3)c12,·,·,11µM,–,14µM,?
COc1ccc(CCN2CCCn3c2nc2c3c(=O)[nH]c(=O)n2C)cc1OC,18µM,?,–,–,–,–
CC(=O)OCC1OC(n2cc(F)c(=O)[nH]c2=O)C(OC(C)=O)C1OC(C)=O (stereo not drawn),?,–,–,–,·,?
Cc1cc(C)nc(-n2nc(C)cc2NC(=O)CN2CCCC2)n1,–,–,–,–,·,–
COc1ccc(S(=O)(=O)Nc2cccc(-c3ccc(N4CCOCC4)nn3)c2)cc1F,·,·,–,–,–,–
Cc1c(C(=O)N2CCOc3ccc(Cl)cc3C2)sc2ncnc(NCCc3ccccn3)c12,·,·,–,·,·,·
CC(C)c1ccc(C(=O)CC2(O)C(=O)N(CCc3ccccc3)c3ccc(Cl)cc32)cc1 (stereo not drawn),·,·,?,–,?,15.8µM
CN1CCc2nc(SCc3ccc(C(C)(C)C)cc3)c(C#N)cc2C1,11.2µM,?,–,–,–,–
Cc1ccc2nc(-c3ccccn3)[nH]c2c1,18µM,?,–,–,?,–
CCc1c(-c2ccccc2F)ncn1Cc1cccc(-c2ccccc2)c1,8.2µM,16µM,·,·,·,·
Cc1ccc(-n2ncc(C(=O)Nc3cc(Cl)cc(Cl)c3)c2C2CCNCC2)cc1C,21µM,?,?,–,·,?
CCC[C@H](NC(=O)C(C#N)=Cc1cccc(Br)n1)c1ccccc1,·,·,·,·,11µM,·
S=c1c2c(nc3nc[nH]n13)CCC2,–,–,6.3µM,–,·,10µM
COC(=O)[C@@H]1CCCN1C(=O)c1c(OC)cc(=O)n2c1CCN(Cc1ccc3cccnc3c1)CC2,·,·,–,·,·,·
COC(=O)CN1C(=O)CSc2ccc(S(=O)(=O)Nc3ccc(Cl)cc3C)cc21,·,·,·,–,·,?
CN(C)c1c([N+](=O)[O-])cc(N2C(=O)C=CC2=O)cc1[N+](=O)[O-],–,–,·,–,35.5µM,–
CC(=O)Oc1c(C)c2c3c(c1OC(C)=O)[C@@H](C)CC[C@@H]3[C@@H](C)C[C@H]2C=C(C)C,–,–,–,–,–,–
O=[N+]([O-])c1cnc(Sc2ccncn2)c([N+](=O)[O-])c1,–,–,?,–,·,?
CCN(CC)c1ccc(NC(=O)c2ccc3c(c2)c(C)c(C)n3C)cc1,?,18µM,–,–,–,–
CCCCOC(=O)CCCCCCCCC(=O)OCCCC,·,·,–,·,–,·
C/C(CC(=O)Nc1ccccn1)=N\NC(=O)c1ccccc1O,9.2µM,21µM,?,–,?,–
CCC(C)Nc1ccc(NC(C)CC)cc1 (stereo not drawn),9.2µM,3.7µM,·,13µM!,?,11µM!
SMILES,HT1080 IDH1KD tx,HT1080NT lethal,S2 tox,HepG2 viability,ATXN2 expr inh,TGFb SMAD3 inh
CC(=O)N1CCN(C(=O)c2[nH]c(C(F)(F)F)nc2-c2ccccc2)CC1,–,–,–,–,–,?
O=C(NCCN1CCOCC1)C1CCN(c2ncnc3c2sc2cccc(F)c23)CC1,–,–,–,–,–,–
Cn1cc(C2=C(c3c4n(c5ccccc35)CCC(CN)C4)C(=O)NC2=O)c2ccccc21 (stereo not drawn),·,·,·,·,24µM,·
CC1(C)CC[C@]2(C(=O)O)CC[C@]3(C)C(=CC[C@@H]4[C@@]5(C)CC[C@H](O[C@@H]6O[C@H](C(=O)O)[C@@H](O)[C@H](O[C@@H]7OC[C@H](O)[C@H](O)[C@H]7O)[C@H]6O)C(C)(C)[C@@H]5CC[C@]43C)[C@@H]2C1,?,18µM,11µM,3.5µM,11µM,3.2µM
CCNc1cc(NC2CCC(O)CC2)nc(Nc2ccc3c(ccn3Cc3ccccc3)c2)n1 (stereo not drawn),·,·,·,·,–,·
CCn1nc(C)cc1C(=O)NCC1CCC2(CCN(Cc3ccccc3F)CC2)O1 (stereo not drawn),·,·,–,·,·,·
CCCc1cc(=O)[nH]c(SCC(=O)c2cc(C)n(CC(F)(F)F)c2C)n1,–,–,–,–,–,–
CC1CCc2onc(C(=O)N3CCN(c4cccc(C(F)(F)F)c4)CC3)c2C1 (stereo not drawn),·,·,·,–,·,?
CCOc1ccc(S(=O)(=O)N(CC(=O)O)c2ccc(C)cc2)cc1,–,–,–,–,–,–
CC(/C=C/c1ccccc1)=N\Nc1nc(C)cc(C)n1,–,–,?,–,–,?
CCn1nc(C)c2c(-c3ccccc3)cc(=O)n(C(C)C(=O)NCCc3ccc(Cl)cc3)c21 (stereo not drawn),·,·,?,–,?,–
Cc1csc(SCC(=O)NCC2Cc3cc(-c4cncnc4)ccc3O2)n1 (stereo not drawn),·,·,–,·,·,·
CCC(CN)CC(C)CCNCC(O)CNCC(C)CC(CC)CN (stereo not drawn),·,·,–,·,·,·
COc1ccccc1/C=N/NC(=O)C(=O)Nc1ccccc1OC(F)(F)C(F)F,–,–,–,–,–,–
O=C(NCc1ccon1)c1ccc(-c2csc3ccccc23)nc1N1CCC(N2CCCC(CO)C2)CC1 (stereo not drawn),·,·,–,·,·,·
COC(=O)C1CCN(Cc2ccc3c(c2)CN(C(=O)C2Cc4ccccc4O2)CCO3)CC1 (stereo not drawn),·,·,–,·,·,·
C=CCN(CC=C)S(=O)(=O)c1ccc(NC(=S)NC(=O)C2CC2)cc1,?,?,–,–,–,18µM
CCOc1ccc(OCC)c(NC(=O)Cn2ncc3c4ccccc4n(Cc4ccccc4)c3c2=O)c1,·,·,–,–,–,–
CC(C)(S)C(=O)N[C@@H](CS)C(=O)O,·,·,–,·,·,·
CCS(=O)(=O)c1oc(-c2ccc(F)cc2)nc1S(=O)(=O)c1ccc(Br)cc1,·,·,·,3.5µM,·,2.8µM
COC(=O)c1c(NC(=O)COc2ccc(OC)cc2)sc2c1CCC(C)C2 (stereo not drawn),·,·,?,–,?,13µM
Cc1ccc2c(c1)c1c3n2CCN(C(=O)CCl)C3CCC1 (stereo not drawn),?,16.4µM,?,–,–,?
OCC#Cc1ncc(C(F)(F)F)cc1Cl,?,21µM,–,–,–,–
CCCCCn1c(N2CCC(Cc3ccccc3)CC2)nc2c1c(=O)[nH]c(=O)n2C,?,21µM,·,11µM,?,?
CCOC(=O)C(CC)n1nnc2sc(-c3ccccc3)cc2c1=O (stereo not drawn),·,·,–,–,–,–
O=C(c1ccccc1C(F)(F)F)N1CCOc2c(cc(-c3nc4ccccc4s3)cc2OC2CCOC2)C1 (stereo not drawn),·,·,–,·,·,·
Clc1cnc(N/N=C/c2cccs2)c(Cl)c1,–,–,–,–,–,–
